Assay outcomes (PubChem)
D1 ag = human D1 receptor agonism. P21728. hit rate 1% among 360,000. HEK293 T-REx D1 cells, calcium flux, agonist mode. activation, % at 2 µM. AID 504660; note: 0% is about no effect
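Inducible HEK293 T-REx D1 cells, force-coupled to calcium signalling, were plated at 4000 cells/well with tetracycline and held overnight at 30 C. After no-wash calcium dye loading, compound-evoked calcium rise over 180 s flagged agonists.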
TRHR ag = agonists of human TRH receptor; P34981; TRHR cells, calcium flux fluo-8, FDSS agonist mode; activation, % at 2 µM; hit rate 0.18% among 360,000; note: 0% is about no effect
Target sequence (P34981 whole entry, looked up): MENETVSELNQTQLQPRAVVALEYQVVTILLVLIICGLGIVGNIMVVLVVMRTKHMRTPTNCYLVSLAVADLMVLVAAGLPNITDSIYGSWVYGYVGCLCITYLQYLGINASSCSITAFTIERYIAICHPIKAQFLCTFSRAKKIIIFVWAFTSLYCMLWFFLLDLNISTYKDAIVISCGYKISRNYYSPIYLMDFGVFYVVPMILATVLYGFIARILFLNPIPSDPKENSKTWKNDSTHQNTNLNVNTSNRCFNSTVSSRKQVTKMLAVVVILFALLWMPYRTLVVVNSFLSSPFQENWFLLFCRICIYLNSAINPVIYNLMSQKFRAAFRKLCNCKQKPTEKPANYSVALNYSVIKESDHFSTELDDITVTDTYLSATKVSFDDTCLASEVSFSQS
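Fluo-8-loaded TRHR cells; 10 s baseline, compound added, kinetic Ca2+ fluorescence read 1/s, agonist mode.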
TRHR PAM = allosteric enhancers of human TRH receptor. P34981. TRHR cells, fluo-8 calcium fluorescence, EC20 TRH enhancement. enhancement, % at 2 µM. hit rate 0.66% among 360,000; in the data active = enhancement above about 30%; note: 0% is about no effect
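Enhancer read-out: after compound pinning and an initial kinetic agonist-mode read, an EC20 of TRH (10 nM final) was injected and fluo-8 calcium signal (Ex 480/Em 530) followed at 1 s/cycle for 100 cycles in TRHR-expressing cells.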
D1 antagonist = blocks dopamine activation of the human D1 receptor; HEK293 TREx D1 cells, calcium flux, dopamine EC80; stronger effect = lower value; P21728; hit rate 3.2% among 360,000; AID 504652; activity change, negative = inhibition, % at 10 µM; in the data active = activity change below about -30%; note: % is set by controls: 0 for no effect and ±100 for the full control effect
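Allosteric or orthosteric antagonism assessed as attenuation of the calcium response to EC80 dopamine, added 180 s after compound, in induced HEK293 Trex D1 cells loaded with no-wash calcium dye.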
D1 potentiator = potentiators of human D1 dopamine receptor | potentiation, % at 10 µM | P21728 | HEK293 TREx D1 cells, calcium flux, dopamine EC20 potentiation | AID 504651 | hit rate 0.036% among 360,000; in the data active = potentiation above about 30%; note: 0% is about no effect
* hit, by the source's call. This is a sample that favours compounds with a hit; in the whole collection about 4.7% have one here. Cut-off read from the data, not from the text of the source, unless noted: active = activation above about 30%; inactive = the rest.

Results for O=C(Nc1cc2c3c(c1)CC(=O)N3CCC2)c1ccc(Br)cc1 ?
D1 ag: 0; TRHR ag: -1; TRHR PAM: 3; D1 antagonist: -20; D1 potentiator: -2

Results for COc1ccc(C(=O)NC(=S)N2CCN(c3ccc([N+](=O)[O-])cc3)CC2)cc1 ?
D1 ag: 5; TRHR ag: 0; TRHR PAM: 1; D1 antagonist: -31*; D1 potentiator: -5

How did COC(=O)c1cc(NC(=O)c2nn(C)c3c2COc2ccccc2-3)cc(C(=O)OC)c1 do in these assays?
D1 ag: 0; TRHR ag: 0; TRHR PAM: 5; D1 antagonist: -55*; D1 potentiator: -2

How did CC(C)CNC(=O)C(=O)NCC1CCCN1S(=O)(=O)c1cccs1 (stereo unspecified) do in these assays?
D1 ag: 1; TRHR ag: 0; TRHR PAM: 2; D1 antagonist: -1; D1 potentiator: -1

How did Cc1noc(C)c1C(=O)Nc1nc(-c2ccccc2Cl)cs1 do in these assays?
D1 ag: 2; TRHR ag: 0; TRHR PAM: 9; D1 antagonist: -25; D1 potentiator: -5

Results for COc1cccc(-c2csc(N3CCN(C(=S)Nc4ccccc4)CC3)n2)c1 ?
D1 ag: -1; TRHR ag: 0; TRHR PAM: 5; D1 antagonist: -8; D1 potentiator: -3

What do the screens show for `COc1ccc(OCC(=O)OCC(=O)NC2CC2)cc1`?
D1 ag: 2; TRHR ag: 0; TRHR PAM: 1; D1 antagonist: 8; D1 potentiator: 1

How did CN(C)c1ccc(C(CNC(=O)c2ccc(C(C)(C)C)cc2)N2CCCC2)cc1 (stereo unspecified) do in these assays?
D1 ag: 38*; TRHR ag: 2; TRHR PAM: 5; D1 antagonist: -9; D1 potentiator: 3

How did COc1ccc(Nc2nc3ccccc3s2)cc1 do in these assays?
D1 ag: 0; TRHR ag: 1; TRHR PAM: -11; D1 antagonist: -38*; D1 potentiator: 5

What do the screens show for `Cc1cc(OCCN2CCN(S(=O)(=O)c3ccccc3F)CC2)ccc1C(C)C`?
D1 ag: 22; TRHR ag: 5; TRHR PAM: 5; D1 antagonist: 3; D1 potentiator: -12

How did CC(C)c1cc(=O)oc2c3c4c(cc12)CCCN4CCC3 do in these assays?
D1 ag: 30*; TRHR ag: 6; TRHR PAM: 1; D1 antagonist: 6; D1 potentiator: -5

How did Cc1ccccc1C(=O)NNC(=O)C1CCN(C(=O)Nc2ccccc2)CC1 do in these assays?
D1 ag: 0; TRHR ag: 0; TRHR PAM: -2; D1 antagonist: -45*; D1 potentiator: -7

How did COc1ccc(Cl)cc1NC(=S)NCCCN1CCCC1=O do in these assays?
D1 ag: 3; TRHR ag: -1; TRHR PAM: 1; D1 antagonist: -28; D1 potentiator: -3

What do the screens show for `COc1cccc(C2CC(c3ccccc3)n3ncnc3N2)c1` (stereo unspecified)?
D1 ag: 0; TRHR ag: 0; TRHR PAM: 8; D1 antagonist: -5

How did O=C(c1sccc1-c1ccccc1)N1CCN(S(=O)(=O)c2ccccc2F)CC1 do in these assays?
D1 ag: 3; TRHR ag: 0; TRHR PAM: 7; D1 antagonist: 3; D1 potentiator: 0

How did CCCCNS(=O)(=O)c1ccc(C)c(-c2nnc3c4ccccc4c(C)nn23)c1 do in these assays?
D1 ag: 1; TRHR ag: -2; TRHR PAM: 16; D1 antagonist: -5; D1 potentiator: 2

Results for c1ccc(OCCCCn2cnc3ccccc32)cc1 ?
D1 ag: 9; TRHR ag: 0; TRHR PAM: 2; D1 antagonist: -20; D1 potentiator: -5

What do the screens show for `Oc1ccc(-c2csc(-c3c[nH]c4ccccc34)n2)c(O)c1`?
D1 ag: 2; TRHR ag: 0; TRHR PAM: 40*; D1 antagonist: -18; D1 potentiator: -5

Results for CCOc1ccc(-c2cn3c(n2)sc2cc(C(=O)NCCCN4CCCCC4)ccc23)cc1 ?
D1 ag: 0; TRHR ag: 0; TRHR PAM: 10; D1 antagonist: -1; D1 potentiator: 3
